# In the library only some 2.4% were active in any assay of this set; here they are far more common.
# D2 PAM-1 – HTS Assay for Positive Allosteric Modulators of the Human D2 Dopamine Receptor: Primary Screen for Potentiators; HEK293 T-REx D2, calcium flux, EC20 dopamine potentiation; D(2) dopamine receptor (Homo sapiens), P14416; potentiation, % at 10 µM; 340,000 tested, 0.34% active;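 active means potentiation over 3 SD above the plate norm, cut at about 30% in these data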; further: 0% is about no effect
#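 Tetracycline-induced Hek293 Trex D2 cells, force-coupled to calcium, loaded with no-wash calcium dye. Compound added with 180 s kinetic read for agonism, then EC20 dopamine and a further 180 s read for potentiation.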
# B2AR arrestin – qHTS assay of beta-arrestin-biased ligands of beta2-adrenergic receptor; Beta-2 adrenergic receptor (Homo sapiens), P07550; beta-arrestin recruitment to beta2AR, cell-based reporter; Potency, µM (doses to about 46.1 µM), for the others: at the top dose activation, most hits filed as activators; 330,000 tested, 0.02% active; AID 492947, 2010; active means well fitted activation curve with a large enough effect; inconclusive means small, poorly fitted or top-dose-only effect;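 further: potency means the concentration at half of the fitted maximal effect; 0% = DMSO controls and full agonism = EC100 isoproterenol or metaproterenol; nearly all actives have a fitted effect of over 65% in size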
# Target sequence (P07550 whole entry, looked up): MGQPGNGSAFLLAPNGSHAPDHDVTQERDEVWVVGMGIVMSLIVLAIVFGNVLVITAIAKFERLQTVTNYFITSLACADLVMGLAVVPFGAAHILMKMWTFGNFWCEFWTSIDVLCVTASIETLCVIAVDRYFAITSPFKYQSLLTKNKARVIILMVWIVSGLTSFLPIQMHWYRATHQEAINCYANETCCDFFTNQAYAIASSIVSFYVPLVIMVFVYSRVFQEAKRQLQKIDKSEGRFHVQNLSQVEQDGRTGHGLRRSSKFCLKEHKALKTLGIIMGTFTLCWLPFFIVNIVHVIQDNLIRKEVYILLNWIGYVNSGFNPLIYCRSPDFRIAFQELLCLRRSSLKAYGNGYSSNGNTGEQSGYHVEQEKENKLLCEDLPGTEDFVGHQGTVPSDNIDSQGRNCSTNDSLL
# D2 ag-1 – Beta-Arrestin HTS for Positive Allosteric Modulators of the Human D2 Dopamine Receptor: Agonists; 360,000 tested, 0.084% active; DiscoveRx PathHunter D2 beta-arrestin, luminescence, 90 min; 100% = 57 uM dopamine signal; activation, % (concentration not given with the values); D(2) dopamine receptor (Homo sapiens), P14416; in the data active means activation above about 40%; inconclusive means between about 15% and that limit
#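 DiscoveRx PathHunter D2 beta-arrestin cells (2,100/well) attached overnight, then compound-stimulated 90 min at 37 C in HBSS/10 mM HEPES/0.1% Tween-20 buffer; beta-galactosidase complementation read by luminescence after 1 h at ambient temperature. Dopamine 57 uM final (EC100) as control.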
# D2 ag-2 – HTS Assay for Allosteric Agonists of the Human D2 Dopamine Receptor: Primary Screen for Agonists; D(2) dopamine receptor (Homo sapiens), P14416; HEK293 T-REx D2 cells, calcium flux agonist mode; activation, % at 2 µM; 340,000 tested, 0.53% active; AID 485358, 2010;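 active means activation over 3 SD above normal in the single-dose calcium agonist read, cut at about 30% in these data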; further: 0% is about no effect
#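 Agonism scored from kinetic calcium signal (1 read/sec, 180 s) following compound pin transfer, after a 10 s baseline. Cells: HEK293 Trex line expressing inducible D2 receptor coupled to calcium, dye-loaded after overnight culture at 30 C.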
# D2 PAM-2 – Beta-Arrestin HTS for Positive Allosteric Modulators of the Human D2 Dopamine Receptor: Potentiators. 360,000 tested, 0.23% active. AID 624464, 2012. potentiation, % (no concentration beside the values). DiscoveRx D2 beta-arrestin cells, luminescence, 90 min; 100% = 57 uM dopamine signal. D(2) dopamine receptor (Homo sapiens), P14416; in the data active means potentiation above about 50%; inconclusive means mostly about 30% to 49%
#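 PathHunter beta-arrestin assay in DiscoveRx D2 cells. Compounds were added with an EC20 of dopamine (50 nM final) for 90 min at 37 deg C. Luminescence was read 1 h after detection reagent, with 57 uM dopamine as the EC100 control.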
# D2 antag – HTS Assay for Allosteric Antagonists of the Human D2 Dopamine Receptor: Primary Screen for Antagonists | D(2) dopamine receptor (Homo sapiens), P14416 | HEK293 TREx D2 cells, calcium flux, dopamine EC80 | inhibition, % at 10 µM | 340,000 tested, 2% active; in the data active means inhibition above about 30%; inactive means below that, where a call was filed; further: 0% is about no effect
#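 In this primary screen, negative modulation is detected by tracking calcium flux after an EC80 dopamine challenge in inducible HEK293 T-REx D2 cells preexposed to test compound for 180 s.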
# * hit, by the source's call; u = inconclusive; x = no result shown.
SMILES,D2 PAM-1,B2AR arrestin,D2 ag-1,D2 ag-2,D2 PAM-2,D2 antag
COC(=O)C1=CN(CC2CCCO2)C=C(C(=O)OC)C1c1ccccc1C(F)(F)F (centres undefined),6,0%,-1,0,12,43*
CC(C)NS(=O)(=O)c1ccc(OCC(=O)N2CCc3ccccc3C2)cc1,5,0%,2,-1,-4,30*
Cc1c(C(=O)N2CC3(CC(c4cccc(NC(=O)[C@H]5CCC(=O)N5)c4)=NO3)C[C@@H]2C(N)=O)cc([N+](=O)[O-])cc1[N+](=O)[O-] (some centres undefined),1,0%,7,0,74*,-10
CCN(CC)S(=O)(=O)c1ccc(S(=O)(=O)N2CCC(C(=O)NC3CCN(Cc4ccccc4)CC3)CC2)cc1,12,0%,-3,1,-4,22
Cc1nc2scc(C)n2c(=O)c1S(=O)(=O)NCC1CCN(Cc2ccc(F)cc2)CC1,-8,-1%,-4,1,-28,34*
C=CCc1cccc(/C=N/NC(=O)C(C)Nc2cccc(C)c2)c1O (centres undefined),-9,2%,-4,0,-12,31*
COC(=O)c1ccc(NC(C)C(=O)OC)c([N+](=O)[O-])c1 (centres undefined),-10,-2%,1,-1,3,43*
CCc1ccc2[nH]c(=O)c(CN(Cc3ccc(F)cc3)C(c3nnnn3CCN3CCOCC3)C(C)C)cc2c1 (centres undefined),31*,0%,-4,-6,-19,-18
Cc1cccc(NC(=O)CCCCCN2C(=O)c3ccccc3C2=O)n1,1,0%,0,-1,-3,35*
COc1cc(CN2CCCCCC2)cc(OC)c1,-8,0%,-2,0,-13,-7
O=C(OCn1nnc2ccccc2c1=O)C1CCN(S(=O)(=O)c2cccs2)CC1,74*,0%,-4,-1,-3,-11
O=C1CC(C(=O)Nc2cccc(F)c2)n2c(nc3ccccc32)N1 (centres undefined),2,0%,4,1,0,-3
COc1ccc(C(CNC(=O)c2ccc(NS(=O)(=O)c3ccc4c(c3)OCCO4)cc2)N(C)C)cc1 (centres undefined),-14,0%,-4,0,-40,31*
COc1cc(OC)cc(C(=O)N2CCN(c3ccccc3F)CC2)c1,0,0%,-3,1,-7,31*
CSc1ccccc1NC(=O)CSc1nnnn1-c1ccccc1SC,0,0%,-1,0,8,0
N#CC1=C(SCc2ccccc2)NC(=O)CC1c1cccc(O)c1 (centres undefined),1,0%,-1,0,11,3
O=C(c1ccccc1)c1c2c(cc3sc4ccccc4[n+]13)-c1cccc3cccc-2c13,-21,0%,5,60*,8,44*
Cc1ccc(SCc2cc(=O)[nH]c(SCC(=O)Nc3cc(Cl)ccc3Cl)n2)cc1,13,0%,-5,-1,-8,-8
CCc1ccc(S(=O)(=O)Nc2ccc(N3CCN(C)CC3)cc2)cc1,-20,4%,1,1,-23,75*
O=C(Nc1ccccc1Cl)C1CCCN(S(=O)(=O)c2cccc3cccnc23)C1 (centres undefined),17,-1%,u,-4,-11,-4
Cc1ccc(NC(=O)CCNS(=O)(=O)c2cccc3nonc23)cc1,26,-2%,-3,0,-5,31*
CC(C)(CO)NS(=O)(=O)c1ccc2c(c1)C(=O)c1cc(S(=O)(=O)NC(C)(C)CO)ccc1-2,-5,0%,-1,3,0,-8
Cc1ccc(OCC(O)CN2CCN(c3ccc(C)cc3)CC2)cc1 (centres undefined),-24,0%,-2,0,-2,53*
Cc1cn2c(=O)cc(COC(=O)c3cccc(NC(=O)COc4ccc(Cl)cc4)c3)nc2s1,1,x,x,0,x,x
COc1ccccc1C(CNC(=O)c1ccc(-c2ccccc2Cl)o1)N1CCCC1 (centres undefined),-20,-1%,-2,1,-69,11
SMILES,D2 PAM-1,B2AR arrestin,D2 ag-1,D2 ag-2,D2 PAM-2,D2 antag
COc1ccc(CN2CCN(Cc3ccccc3F)CC2)c(OC)c1,-4,0%,-4,-2,-16,5
Cc1ccccc1C(=O)NC1CC2CCCC(C1)N2Cc1ccccc1Cl (centres undefined),x,x,-2,x,-41,x
COc1ccc(N(C)S(=O)(=O)c2cccc(C(=O)NCC(c3ccco3)N3CCCC3)c2)cc1 (centres undefined),-20,0%,-5,0,-44,23
CN(CCOCCOc1ccc(Cl)cc1Br)Cc1ccccc1,-15,-2%,0,1,-16,40*
Cc1ccc(C(=O)NCCC(=O)N2CCOCC2)cc1,6,0%,0,-2,1,9
COc1ccc(NC(=O)CN2CCN(c3ccccc3F)CC2)c(OC)c1,-22,x,x,x,x,x
Cc1cc(C)cc(C(=O)n2nc(C)c(S(=O)(=O)N3CCOCC3)c2C)c1,x,x,x,0,x,x
O=C1c2ccccc2-c2onc3ccc(NCCCn4ccnc4)c1c23,-10,0%,9,49*,67*,28
N#CCC(=N)N1CCN(c2ccc(Cl)cc2)CC1,x,0%,4,x,-9,x
COc1cc2c(C#CCCO)c(-c3ccsc3)oc(=O)c2cc1OC,x,0%,3,x,4,x
CCOC(=O)c1cnn(CCOC(=O)Cc2cccs2)c1NC(=O)Cc1cccs1,2,0%,-3,0,-4,34*
COc1ccc(CCNS(=O)(=O)c2cc3c4c(c2)CC(=O)N4CCC3)cc1,-4,1%,-3,0,-4,35*
CC(NC(=O)c1ccco1)C(=O)N1CCN(c2ccccc2)CC1 (centres undefined),-11,1%,1,1,9,-4
OCCCN1CCN(CCCOc2ccccc2-c2ccccc2)CC1,-29,0%,-5,0,-33,53*
COC(=O)c1c(NS(=O)(=O)c2cccs2)sc2c1CCCC2,9,0%,-2,0,-2,41*
COC(=O)c1ccccc1NC(=O)Nc1cccs1,-7,0%,-2,0,-24,38*
O=C(NCCCN1CCCCC1)c1ccc(CS(=O)c2ccc(F)cc2)o1 (centres undefined),-4,-1%,-2,1,-4,32*
C=CCn1c(CNC(=O)c2ccccc2F)nnc1SCc1nc2ccccc2c(=O)[nH]1,38*,0%,13,x,-31,x
